Screening data deposited in PubChem by National Center for Advancing Translational Sciences (NCATS).
KB-3-1 cytotox – KB-3-1 parental cell cytotoxicity. KB-3-1 viability, CellTiter-Glo ATP luminescence, 72 h. Potency, µM (titrated, usually from 46.1 µM), actives largely listed as cytotoxic. 400,000 compounds, 1.4% hits. AID 1347075; also: nearly all actives have a fitted effect of over 60% in size
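KB-3-1 parental drug-naive adenocarcinoma cells in DMEM/10% FBS, incubated 72 h at 37 C with pin-transferred compounds across a concentration series. Viability by CellTiter-Glo luminescence; concentration-response curves fitted after normalization.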
MCF10A rerep – DNA re-replication induction in MCF 10a cells; MCF 10A DNA re-replication, Hoechst nuclear intensity, 48 h; Potency, µM (top dose mostly 46.1 µM), hits mostly activators; 350,000 compounds, 2.9% hits; AID 624296; also: nearly all actives have a fitted effect of over 50% in size
KB-V1 MDR tox – kills drug-selected multidrug resistant KB-V1 cells | KB-V1 MDR cells viability, CellTiter-Glo, 72 h | Potency, µM (doses to about 46.1 µM), most hits filed as cytotoxic | 400,000 compounds, 3.4% hits | AID 1347076; also: nearly all actives have a fitted effect of over 60% in size
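Cytotoxicity via CellTiter-Glo luminescence after 72 h compound exposure at 37 degrees C. Cells: drug-selected KB-V1 line, DMEM phenol-red free plus 10% FBS. Compounds tested at multiple concentrations; normalized data fitted to concentration-effect curves.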
HT1080-NT tox – kills 2HG-producing HT-1080-NT fibrosarcoma cells. 360,000 compounds, 1.6% hits. Potency, µM (top dose mostly 46.1 µM), most hits filed as cytotoxic. HT-1080-NT fibrosarcoma viability, CellTiter-Glo ATP luminescence, 48 h;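 also: NT is the 2HG producing partner of a matched IDH1 knockdown line; nearly all actives have a fitted effect of over 55% in size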
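Viability by CellTiter-Glo luminescence after 48 h compound exposure at 37C of HT-1080-NT cells (750/well, RPMI, 5% FBS). % activity scaled between DMSO wells and medium-only wells, then curve-fitted and categorized by curve class.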
SW480 rerep – DNA re-replication induction in SW480 cells; 340,000 compounds, 1.8% hits; Potency, µM (doses to about 46.1 µM), hits mostly activators; SW480 DNA re-replication, Hoechst DNA content imaging, 48 h; also: nearly all actives have a fitted effect of over 55% in size
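Compounds, transferred as 23 nL by pin tool, were incubated with cells for 48 hr; DNA content per nucleus was then quantified by Hoechst staining and fluorescence plate imaging.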
HT1080 IDH1KD tx – HT-1080 IDH1 knockdown cell toxicity (counter line). HT-1080 IDH1 knockdown viability, ATP luminescence, 48 h. Potency, µM (top dose mostly 46.1 µM), actives largely listed as cytotoxic. 360,000 compounds, 2% hits
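Viability of IDH1-knockdown HT-1080 fibrosarcoma cells was assessed by CellTiter-Glo after 48 h at 37 °C with titrated compound; concentration-effect curves were classified by fit quality and response size.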
Of the large screens only hits and unclear results are named; the others gave an inactive call. This is a sample that favours compounds with a hit; in the whole collection about 7.9% have one here. Calls follow the shape of the dose curve; as a rule, active = well fitted curve in the direction sought with a large enough effect; inconclusive = small, poorly fitted or top-dose-only effect, or another doubt; inactive = no such curve, though single readings can be large; an effect the other way counts as inactive or inconclusive.

C=C1C(=O)[C@]23C[C@H]1CCC2[C@]1(C)C(=O)CC[C@@](C)(C(=O)O)C1C[C@@H]3O (stereo not given in full)	KB-3-1 cytotox inconclusive, HT1080-NT tox 6.51µM, HT1080 IDH1KD tx 8.2µM (no result: MCF10A rerep, SW480 rerep)
CCCN1CNc2c(c(=O)[nH]c(=S)n2CCc2cccc(Cl)c2Cl)C1	none (no result: KB-3-1 cytotox, MCF10A rerep, KB-V1 MDR tox, SW480 rerep)
CCCN(CCC)CCCNC(=O)c1cc2c(=O)oc3ccc(C)cc3c2s1	none (no result: MCF10A rerep, HT1080-NT tox, SW480 rerep, HT1080 IDH1KD tx)
CC(C)Cc1ccc([C@@H](C)C(=O)NS(C)(=O)=O)cc1	none (no result: KB-3-1 cytotox, KB-V1 MDR tox, HT1080-NT tox, HT1080 IDH1KD tx)
Oc1ccc(Nc2nc3ccccc3nc2Nc2ccc(O)cc2)cc1	MCF10A rerep 1.46µM, KB-V1 MDR tox inconclusive, HT1080-NT tox 23.1µM, SW480 rerep 4.61µM, HT1080 IDH1KD tx 11.6µM
Fc1ccc(Nc2nc3ccccc3n3cnnc23)c(F)c1	none (no result: MCF10A rerep, HT1080-NT tox, SW480 rerep, HT1080 IDH1KD tx)
CCOC(=O)c1c(C)oc2nc(C)nc(NCCCN3CCN(c4ccc(F)cc4)CC3)c12	none (no result: MCF10A rerep, HT1080-NT tox, SW480 rerep, HT1080 IDH1KD tx)
COC(=O)C1=C(COc2ccc(C=O)cc2OC)NC(=O)NC1c1cc(C)ccc1C (stereo not given)	KB-3-1 cytotox inconclusive, KB-V1 MDR tox 21µM
CCN1CCN(C(=O)c2cc(COc3ccc4ncccc4c3)on2)CC1	KB-V1 MDR tox 16.4µM
COc1ccc(CN(C)CC(=O)NC(=O)NCc2ccccc2)cc1OC	none
Cc1nc(CN(C)C(=O)c2cc(COc3ccc4ncccc4c3)on2)cs1	KB-3-1 cytotox inconclusive, KB-V1 MDR tox inconclusive, HT1080-NT tox 4.11µM, SW480 rerep inconclusive, HT1080 IDH1KD tx inconclusive
CCOC(=O)CC1(C)N(S(=O)(=O)c2ccc(C)cc2)c2ccccc2N1S(=O)(=O)c1ccc(C)cc1	KB-V1 MDR tox inconclusive (no result: MCF10A rerep, SW480 rerep)
O=C(c1cccs1)N1N=C(c2ccccc2)CC1c1ccc(O)cc1 (stereo not given)	MCF10A rerep inconclusive, KB-V1 MDR tox 13µM
CN(C)c1ccc2c(=O)c3ccccc3oc2n1	none (no result: MCF10A rerep, SW480 rerep)
COc1cc(OC)c(OC)cc1CNC(=O)c1ccc(S(=O)(=O)N2CCCCC2)cc1	KB-V1 MDR tox 7.3µM
CCCc1ccc(O)c(N=Cc2cc(Br)cc(OCC)c2O)c1	MCF10A rerep inconclusive, HT1080-NT tox inconclusive, SW480 rerep inconclusive, HT1080 IDH1KD tx 23µM
COc1ccc(Cc2nnc(SCC(=O)Nc3ncc(C)s3)o2)cc1	KB-3-1 cytotox inconclusive, KB-V1 MDR tox inconclusive
O=C(c1ccc(Br)cc1)N(Cc1ccco1)c1ccccn1	none (no result: MCF10A rerep, HT1080-NT tox, SW480 rerep, HT1080 IDH1KD tx)
COC(=O)CS(=O)(=O)c1nc2ccccc2nc1N1CCCCC1	none (no result: MCF10A rerep, HT1080-NT tox, SW480 rerep, HT1080 IDH1KD tx)
COc1ccc(C2C(C#N)=C(N)N(c3sc4c(c3C#N)CCCC4)C3=C2C(=O)CC(C)(C)C3)cc1OC (stereo not given)	none
O=C(CNC(=O)c1ccccc1F)OCc1cc(=O)n2nc(C3CC3)sc2n1	none (no result: MCF10A rerep, HT1080-NT tox, SW480 rerep, HT1080 IDH1KD tx)
O=C(Nc1ccc(OC(F)F)c(Cl)c1)c1cccc(OC(F)F)c1	KB-3-1 cytotox inconclusive, KB-V1 MDR tox 18µM, HT1080-NT tox inconclusive, HT1080 IDH1KD tx inconclusive
CCOc1cc(C#N)c(-n2nnc3c(sc4nc(C)cc(C)c43)c2=O)cc1OCC	none (no result: MCF10A rerep, HT1080-NT tox, SW480 rerep, HT1080 IDH1KD tx)
O=C(NNc1nccc(C(F)(F)F)n1)Nc1cccc(Cl)c1	none
COc1ccc(Cc2nnc(SCC(=O)NC(C)c3ccccc3)o2)cc1 (stereo not given)	KB-V1 MDR tox 21µM
NC(=S)N(c1ccccc1)c1ccccc1	none
O=C(Cn1cnc2c(nnn2Cc2ccc(F)cc2)c1=O)NCc1ccc(F)cc1	KB-3-1 cytotox inconclusive, MCF10A rerep inconclusive, HT1080-NT tox inconclusive, HT1080 IDH1KD tx 18.4µM
CC(C)N1C(=O)/C(=C\c2nc3ccccc3c(=O)[nH]2)c2ccccc21	KB-3-1 cytotox 18µM, MCF10A rerep inconclusive, HT1080-NT tox inconclusive, SW480 rerep inconclusive, HT1080 IDH1KD tx inconclusive
COc1cccc(CN(C)CC(=O)NC(=O)NCc2ccccc2)c1	KB-V1 MDR tox 21µM
NC(=S)NNc1c(F)c(F)c(F)c(F)c1F	KB-3-1 cytotox inconclusive, MCF10A rerep 15µM
O=[N+]([O-])c1ccc(O)c(C2CCCCC2)c1	KB-3-1 cytotox inconclusive, MCF10A rerep inconclusive, KB-V1 MDR tox inconclusive, HT1080-NT tox 15µM, SW480 rerep inconclusive, HT1080 IDH1KD tx 16µM
CCOC(=O)c1c(-c2ccccc2)csc1NC(=O)CSc1nncs1	KB-V1 MDR tox inconclusive
Cc1ccc(-n2cc3c(-c4cccc(Br)c4)nnc(C)c3n2)cc1	KB-3-1 cytotox inconclusive, KB-V1 MDR tox 16µM
Fc1cccc2sc(Nc3nc4cc5c(cc4s3)OCO5)nc12	MCF10A rerep 10µM, HT1080-NT tox inconclusive, HT1080 IDH1KD tx inconclusive
COc1ccc(Cn2ccc3nc(C)c(C(=O)NCc4ccc(SC)cc4)cc3c2=O)cc1	none (no result: MCF10A rerep, HT1080-NT tox, SW480 rerep, HT1080 IDH1KD tx)
CCn1c(Cc2ccc(OC)cc2)nnc1SCC(=O)Nc1cccc(C(=O)OC)c1	KB-V1 MDR tox 5.2µM
COc1ccc(C(=O)NC(C)CCc2ccccc2)c(O)c1 (stereo not given)	MCF10A rerep inconclusive
COc1ccc(S(=O)(=O)N2CCCCCC2)cc1C(=O)Nc1ccc(C)cn1	none
